# Reference: the supplement of paper PMC8728848
# The sample as a whole holds a higher share of the strongest signals than the screen did.
# Key:
# Assay in all cases: glycan array binding signal (z-score within array); higher = stronger binding
# Details in all cases: glycan notation: IUPAC condensed, linker removed
# [1] = target: GlcNAc(a1-4)Gal(b1-4)GlcNAc(b1-3)Gal(b1-4)GlcNAc
# Outline: (§1)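 Columns mapping to the same glycan were averaged after glycan names were converted to IUPAC-condensed notation. The data come from 3228 arrays in the Consortium for Functional Glycomics database, limited to those with an available protein sequence. Binding is reported as a within-array Z-score averaged across arrays of one protein sequence and across linkers.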
# [2] = target: GlcNAc(b1-3)Gal(b1-4)GlcNAc
# Outline: as §1
# [3] = target: GlcNAc(b1-3)Gal(b1-4)GlcNAc(b1-2)Man(a1-3)[GlcNAc(b1-3)Gal(b1-4)GlcNAc(b1-2)Man(a1-6)]Man(b1-4)GlcNAc(b1-4)[Fuc(a1-6)]GlcNAc
# Outline: as §1
# [4] = target: GlcNAc(b1-3)Gal(b1-4)GlcNAc(b1-3)Gal(b1-4)GlcNAc(b1-2)Man(a1-3)[GlcNAc(b1-3)Gal(b1-4)GlcNAc(b1-3)Gal(b1-4)GlcNAc(b1-2)Man(a1-6)]Man(b1-4)GlcNAc(b1-4)GlcNAc
# Outline: as §1
# [5] = target: GlcNAc(b1-3)Gal(b1-4)GlcNAc(b1-3)Gal(b1-4)GlcNAc(b1-3)Gal(b1-4)GlcNAc(b1-2)Man(a1-3)[GlcNAc(b1-3)Gal(b1-4)GlcNAc(b1-3)Gal(b1-4)GlcNAc(b1-3)Gal(b1-4)GlcNAc(b1-2)Man(a1-6)]Man(b1-4)GlcNAc(b1-4)[Fuc(a1-6)]GlcNAc
# Outline: as §1
# Kdn(a2-3)Gal(b1-4)GlcNAc = target: Kdn(a2-3)Gal(b1-4)GlcNAc
# Outline: as §1
# Neu5Ac(a2-3)Gal = target: Neu5Ac(a2-3)Gal
# Outline: as §1
# [6] = target: Neu5Ac(a2-3)Gal(b1-3)GalNAc(b1-3)Gal(a1-4)Gal(b1-4)Glc
# Outline: as §1
# [7] = target: Neu5Ac(a2-3)Gal(b1-3)GlcNAc(b1-3)Gal(b1-4)GlcNAc
# Outline: as §1
# [8] = target: Neu5Ac(a2-3)Gal(b1-3)GlcNAc(b1-6)GalNAc
# Outline: as §1
# [9] = target: Neu5Ac(a2-3)Gal(b1-4)GlcNAc(b1-3)Gal(b1-4)GlcNAc(b1-3)GalNAc
# Outline: as §1
# [10] = target: Neu5Ac(a2-3)Gal(b1-4)[Fuc(a1-3)]GlcNAc
# Outline: as §1
# [11] = target: Neu5Ac(a2-3)Gal(b1-4)[Fuc(a1-3)]GlcNAc(b1-3)Gal(b1-4)[Fuc(a1-3)]GlcNAc(b1-3)Gal(b1-4)[Fuc(a1-3)]GlcNAc
# Outline: as §1
# [12] = target: Neu5Ac(a2-3)Gal(b1-4)[Fuc(a1-3)]GlcNAc(b1-3)GalNAc
# Outline: as §1
# [13] = target: Neu5Ac(a2-3)[Neu5Ac(a2-6)]GalNAc
# Outline: as §1
# [14] = target: Neu5Ac(a2-6)Gal(b1-4)GlcNAc(b1-2)Man
# Outline: as §1
# [15] = target: Neu5Ac(a2-6)Gal(b1-4)GlcNAc(b1-2)Man(a1-3)[Gal(b1-4)GlcNAc(b1-2)Man(a1-6)]Man(b1-4)GlcNAc(b1-4)GlcNAc
# Outline: as §1
# [16] = target: Neu5Ac(a2-8)Neu5Ac(a2-3)Gal(b1-3)GalNAc(b1-4)[Neu5Ac(a2-3)]Gal(b1-4)Glc
# Outline: as §1
# [17] = target: Neu5Ac(a2-8)Neu5Ac(a2-3)[Gal(b1-3)GalNAc(b1-4)]Gal(b1-4)Glc
# Outline: as §1
# [18] = target: Neu5Ac(a2-8)Neu5Ac(a2-8)Neu5Ac(a2-8)Neu5Ac(a2-3)[GalNAc(b1-4)]Gal(b1-4)Glc
# Outline: as §1
# [19] = target: Fuc(a1-2)Gal(b1-3)[Fuc(a1-4)]GlcNAc(b1-3)[Fuc(a1-3)[Gal(b1-4)]GlcNAc(b1-6)]Gal(b1-4)Glc
# Outline: as §1
# [20] = target: Fuc(a1-2)Gal(b1-4)GlcNAc6S
# Outline: as §1
# Fuc(a1-2)[Gal(a1-3)]Gal = target: Fuc(a1-2)[Gal(a1-3)]Gal
# Outline: as §1
# [21] = target: Fuc(a1-3)[Gal(b1-4)]GlcNAc(b1-2)Man(a1-3)[Fuc(a1-3)[Gal(b1-4)]GlcNAc(b1-2)Man(a1-6)]Man(b1-4)GlcNAc(b1-4)GlcNAc
# Outline: as §1
# [22] = target: Gal(a1-3)Gal(b1-4)[Fuc(a1-3)]GlcNAc(b1-2)Man(a1-3)[Gal(a1-3)Gal(b1-4)[Fuc(a1-3)]GlcNAc(b1-2)Man(a1-6)]Man(b1-4)GlcNAc(b1-4)GlcNAc
# Outline: as §1
# [23] = target: Gal(a1-4)Gal(b1-4)GlcNAc(b1-2)Man(a1-3)[Gal(a1-4)Gal(b1-4)GlcNAc(b1-2)Man(a1-6)]Man(b1-4)GlcNAc(b1-4)GlcNAc
# Outline: as §1
# Gal(b1-3)Gal = target: Gal(b1-3)Gal
# Outline: as §1
# [24] = target: Gal(b1-3)GalNAc(a1-3)[Fuc(a1-2)]Gal(b1-4)Glc
# Outline: as §1
# [25] = target: Gal(b1-3)GlcNAc(b1-2)Man(a1-3)[Gal(b1-3)GlcNAc(b1-2)Man(a1-6)]Man(b1-4)GlcNAc(b1-4)GlcNAc
# Outline: as §1
# [26] = target: Gal(b1-3)GlcNAc(b1-3)Gal(b1-4)Glc
# Outline: as §1
# [27] = target: Gal(b1-4)GlcNAc(b1-2)Man(a1-3)[Man(a1-6)]Man(b1-4)GlcNAc(b1-4)GlcNAc
# Outline: as §1
# [28] = target: Gal(b1-4)GlcNAc(b1-2)[Gal(b1-4)GlcNAc(b1-4)]Man(a1-3)[Gal(b1-4)GlcNAc(b1-2)Man(a1-6)]Man(b1-4)GlcNAc(b1-4)GlcNAc
# Outline: as §1
# Gal6S(b1-4)Glc6S = target: Gal6S(b1-4)Glc6S
# Outline: as §1
# GlcNAc(b1-3)Gal = target: GlcNAc(b1-3)Gal
# Outline: as §1
# [29] = target: Man(a1-2)Man(a1-2)Man(a1-3)Man
# Outline: as §1
# [30] = target: Man(a1-2)Man(a1-2)Man(a1-6)[Man(a1-3)]Man
# Outline: as §1
# Man(a1-2)Man(a1-3)Man = target: Man(a1-2)Man(a1-3)Man
# Outline: as §1
# [31] = target: Man(a1-2)Man(a1-3)[Man(a1-2)Man(a1-6)]Man
# Outline: as §1
# [32] = target: Man(a1-2)Man(a1-3)[Man(a1-2)Man(a1-6)]Man(a1-6)[Man(a1-2)Man(a1-2)Man(a1-3)]Man
# Outline: as §1
# [33] = target: Man(a1-2)Man(a1-6)[Man(a1-3)]Man(a1-6)[Man(a1-2)Man(a1-2)Man(a1-3)]Man
# Outline: as §1
# Man(a1-3)[Man(a1-6)]Man = target: Man(a1-3)[Man(a1-6)]Man
# Outline: as §1
# [34] = target: Man(a1-3)[Man(a1-6)]Man(b1-4)GlcNAc(b1-4)GlcNAc
# Outline: as §1
# [35] = target: Neu5Ac(a2-3)Gal(b1-3)[Fuc(a1-4)]GlcNAc
# Outline: as §1
# [36] = target: Neu5Ac(a2-3)Gal(b1-4)GlcNAc
# Outline: as §1
# [37] = target: Neu5Ac(a2-3)Gal(b1-4)[Fuc(a1-3)]GlcNAc(b1-3)Gal
# Outline: as §1
# [38] = target: Neu5Ac(a2-3)[GalNAc(b1-4)]Gal(b1-4)Glc
# Outline: as §1
# [39] = target: Neu5Ac(a2-6)Gal(b1-4)GlcNAc(b1-2)Man(a1-6)Man(b1-4)GlcNAc(b1-4)GlcNAc
# Outline: as §1
# [40] = target: Neu5Ac(a2-6)Gal(b1-4)GlcNAc(b1-3)Gal(b1-4)GlcNAc(b1-3)Gal(b1-4)GlcNAc
# Outline: as §1
# [41] = target: Neu5Ac(b2-6)Gal(b1-4)GlcNAc
# Outline: as §1
# [42] = target: Neu5Gc(a2-3)Gal(b1-3)[Fuc(a1-4)]GlcNAc
# Outline: as §1
# [43] = target: Neu5Gc(a2-3)Gal(b1-4)[Fuc(a1-3)]GlcNAc
# Outline: as §1
binder,measurement,setting,value
"XTP3-B-MRH1 (Homo sapiens), Q96DZ1 (protein) LLEPLFKQSSCSYRIESYWTYEVCHGKHIRQYHEEKETGQKINIHEYYLGNMLAKNLLFEKEREAEEKEKSNEIPTKNIEGQMTPYYPVGMGNGTPCSLKQNRPRSSTVMYICHPESKHEILSVAEVTTCEYEVVILTPLLCSHPKYRFRA",glycan array binding signal (z-score),[1],-0.549
same,glycan array binding signal (z-score),[2],-0.824
same,glycan array binding signal (z-score),[3],-0.235
same,glycan array binding signal (z-score),[4],2.48
same,glycan array binding signal (z-score),[5],4.18
same,glycan array binding signal (z-score),Kdn(a2-3)Gal(b1-4)GlcNAc,-0.086
same,glycan array binding signal (z-score),Neu5Ac(a2-3)Gal,-0.797
same,glycan array binding signal (z-score),[6],-0.636
same,glycan array binding signal (z-score),[7],0.189
same,glycan array binding signal (z-score),[8],-0.811
same,glycan array binding signal (z-score),[9],3.41
same,glycan array binding signal (z-score),[10],-0.083
same,glycan array binding signal (z-score),[11],-0.381
same,glycan array binding signal (z-score),[12],2.68
same,glycan array binding signal (z-score),[13],0.205
same,glycan array binding signal (z-score),[14],1.44
same,glycan array binding signal (z-score),[15],-0.887
same,glycan array binding signal (z-score),[16],-1.01
same,glycan array binding signal (z-score),[17],2.49
same,glycan array binding signal (z-score),[18],1.37
"ZG-16 (Homo sapiens), O60844 (protein) IQARSSSYSGEYGSGGGKRFSHSGNQLDGPITALRVRVNTYYIVGLQVRYGKVWSDYVGGRNGDLEEIFLHPGESVIQVSGKYKWYLKKLVFVTDKGRYLSFGKDSGTSFNAVPLHPNTVLRFISGRSGSLIDAIGLHWDVYPTSCSRCSRGSDDDDKAEPRGPTIKPCPPCKCPAPNLLGGPSVFIFPPKIKDVLMISLSPIVTCVVVDVSEDDPDVQISWFVNNVEVHTAQTQTHREDYNSTLRVVSALPIQHQDWMSGKEFKCKVNNKDLPAPIERTISKPKGSVRAPQVYVLPPPEEEMTKKQVTLTCMVTDFMPEDIYVEWTNNGKTELNYKNTEPVLDSDGSYFMYSKLRVEKKNWVERNSYSCSVVHEGLHNHHTTKSFSRTPGKRTYHHHHHHARKLTR",glycan array binding signal (z-score),[19],-0.196
same,glycan array binding signal (z-score),[20],-0.185
same,glycan array binding signal (z-score),Fuc(a1-2)[Gal(a1-3)]Gal,-0.217
same,glycan array binding signal (z-score),[21],0.273
same,glycan array binding signal (z-score),[22],-0.158
same,glycan array binding signal (z-score),[23],-0.205
same,glycan array binding signal (z-score),Gal(b1-3)Gal,-0.222
same,glycan array binding signal (z-score),[24],-0.193
same,glycan array binding signal (z-score),[25],-0.189
same,glycan array binding signal (z-score),[26],-0.226
same,glycan array binding signal (z-score),[27],-0.146
same,glycan array binding signal (z-score),[28],-0.166
same,glycan array binding signal (z-score),Gal6S(b1-4)Glc6S,-0.16
same,glycan array binding signal (z-score),GlcNAc(b1-3)Gal,-0.231
same,glycan array binding signal (z-score),[29],8.34
same,glycan array binding signal (z-score),[30],5.61
same,glycan array binding signal (z-score),Man(a1-2)Man(a1-3)Man,9.52
same,glycan array binding signal (z-score),[31],3.69
same,glycan array binding signal (z-score),[32],1.94
same,glycan array binding signal (z-score),[33],5.95
same,glycan array binding signal (z-score),Man(a1-3)[Man(a1-6)]Man,4.25
same,glycan array binding signal (z-score),[34],-0.183
same,glycan array binding signal (z-score),[35],-0.202
same,glycan array binding signal (z-score),[36],-0.209
same,glycan array binding signal (z-score),[37],-0.127
same,glycan array binding signal (z-score),[38],-0.21
same,glycan array binding signal (z-score),[39],-0.209
same,glycan array binding signal (z-score),[40],-0.182
same,glycan array binding signal (z-score),[41],-0.221
same,glycan array binding signal (z-score),[42],-0.132
same,glycan array binding signal (z-score),[43],-0.11
